Test results from PubChem BioAssay AID1159580 (chemical genetic matrix, 2015).
The campaign covered roughly 5,500 compounds. About 2,000 (36%) were called active. Inconclusive results (about 18%) are left out. Rule as the data show it: active = normalized growth mostly below about 0.91 (no sharp cut-off); inconclusive = no clear call, values can overlap the other calls; inactive = mostly above about 0.92. The list shows a part of the results.

Experiment: chemical genetic growth profiling, strain panel (AID 1159580);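 also: tested at 20 µM; growth read once vehicle control cultures reached saturation at 30 °C; 1 = growth at the plate median or of vehicle wells; lower values mean less growth of the strain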
Details: growth OD

Measured: normalized growth

COc1cc(O)c(C(=O)O)c(O)c1
active: S. cerevisiae deletion strains, locus YLR113W, strain HOG1, hits give low values 0.83 | S. cerevisiae deletion strains, locus YPL256C, strain CLN2, hits give low values 0.824
inactive: S. cerevisiae deletion strains, locus YJR075W, strain HOC1, hits give low values 1 | S. cerevisiae deletion strains, locus YKL009W, strain mrt4, hits give low values 1.01 | S. cerevisiae deletion strains, locus YKL068W, hits give low values 0.954 | S. cerevisiae deletion strains, locus YKL085W, strain MDH1 (second series), hits give low values 0.961 | S. cerevisiae deletion strains, locus YKL085W, strain MDH1, hits give low values 0.961 | S. cerevisiae deletion strains, locus YKL160W, strain elf1, hits give low values 1 | S. cerevisiae deletion strains, locus YKL190W, strain CNB1, hits give low values 1.01 | S. cerevisiae deletion strains, locus YKR001C, strain vps1, hits give low values 1.02 | S. cerevisiae deletion strains, locus YKR026C, strain gcn3, hits give low values 0.986 | S. cerevisiae deletion strains, locus YKR091W, strain srl3, hits give low values 0.991 | S. cerevisiae deletion strains, locus YLL001W, strain dnm1, hits give low values 0.981 | S. cerevisiae deletion strains, locus YLL026W, hits give low values 1 | S. cerevisiae deletion strains, locus YLL041C, strain sdh2, hits give low values 0.986 | S. cerevisiae deletion strains, locus YLR027C, strain aat2, hits give low values 0.983 | S. cerevisiae deletion strains, locus YLR039C, strain RIC1, hits give low values 1.06 | S. cerevisiae deletion strains, locus YLR058C, strain SHM2, hits give low values 1 | S. cerevisiae deletion strains, locus YLR102C, strain apc9, hits give low values 0.997 | S. cerevisiae deletion strains, locus YLR221C, strain rsa3, hits give low values 1 | S. cerevisiae deletion strains, locus YLR258W, strain gsy2, hits give low values 0.998 | S. cerevisiae deletion strains, locus YLR262C, strain YPT6 (second series), hits give low values 1.02 | S. cerevisiae deletion strains, locus YLR262C, strain YPT6, hits give low values 1.02 | S. cerevisiae deletion strains, locus YLR268W, strain sec22, hits give low values 0.995 | S. cerevisiae deletion strains, locus YLR320W, strain mms22, hits give low values 1.01 | S. cerevisiae deletion strains, locus YLR330W, strain CHS5, hits give low values 0.991 | S. cerevisiae deletion strains, locus YLR342W, strain FKS1 (second series), hits give low values 1.06 | S. cerevisiae deletion strains, locus YLR342W, strain FKS1, hits give low values 0.99 | S. cerevisiae deletion strains, locus YLR357W, strain rsc2, hits give low values 1.01 | S. cerevisiae deletion strains, locus YLR370C, strain arc18, hits give low values 0.99 | S. cerevisiae deletion strains, locus YLR371W, strain rom2, hits give low values 0.999 | S. cerevisiae deletion strains, locus YLR384C, strain iki3, hits give low values 0.985 | S. cerevisiae deletion strains, locus YLR418C, strain cdc73, hits give low values 1.01 | S. cerevisiae deletion strains, locus YML016C, strain PPZ1, hits give low values 0.999 | S. cerevisiae deletion strains, locus YML032C, strain rad52, hits give low values 1.04 | S. cerevisiae deletion strains, locus YML120C, strain ndi1, hits give low values 0.998 | S. cerevisiae deletion strains, locus YML124C, strain tub3, hits give low values 0.992 | S. cerevisiae deletion strains, locus YMR058W, strain fet3, hits give low values 0.999 | S. cerevisiae deletion strains, locus YMR078C, strain ctf18, hits give low values 1.01 | S. cerevisiae deletion strains, locus YMR125W, strain sto1, hits give low values 0.973 | S. cerevisiae deletion strains, locus YMR129W, hits give low values 0.986 | S. cerevisiae deletion strains, locus YMR205C, strain PFK2, hits give low values 1.01 | S. cerevisiae deletion strains, locus YMR223W, strain ubp8, hits give low values 1.03 | S. cerevisiae deletion strains, locus YMR231W, strain pep5, hits give low values 0.984 | S. cerevisiae deletion strains, locus YMR263W, strain SAP30, hits give low values 1 | S. cerevisiae deletion strains, locus YMR307W, strain GAS1, hits give low values 1.03 | S. cerevisiae deletion strains, locus YNL067W, strain RPL9B, hits give low values 1 | S. cerevisiae deletion strains, locus YNL071W, strain lat1, hits give low values 0.99 | S. cerevisiae deletion strains, locus YNL128W, strain TEP1, hits give low values 1 | S. cerevisiae deletion strains, locus YNL153C, strain GIM3, hits give low values 0.998 | S. cerevisiae deletion strains, locus YNL183C, strain NPR1, hits give low values 0.84 | S. cerevisiae deletion strains, locus YNL209W, strain ssb2, hits give low values 0.981 | S. cerevisiae deletion strains, locus YNL233W, strain BNI4, hits give low values 1.01 | S. cerevisiae deletion strains, locus YNL248C, strain rpa49, hits give low values 0.992 | S. cerevisiae deletion strains, locus YNL250W, strain rad50, hits give low values 0.97 | S. cerevisiae deletion strains, locus YNL271C, strain bni1, hits give low values 0.945 | S. cerevisiae deletion strains, locus YNL298W, strain CLA4, hits give low values 0.977 | S. cerevisiae deletion strains, locus YNL307C, strain MCK1, hits give low values 1.02 | S. cerevisiae deletion strains, locus YNL322C, strain KRE1 (second series), hits give low values 0.972 | S. cerevisiae deletion strains, locus YNL322C, strain KRE1, hits give low values 0.99 | S. cerevisiae deletion strains, locus YNR049C, strain mso1, hits give low values 0.98 | S. cerevisiae deletion strains, locus YNR052C, strain pop2, hits give low values 1.02 | S. cerevisiae deletion strains, locus YOL006C, strain TOP1, hits give low values 1.04 | S. cerevisiae deletion strains, locus YOL012C, strain htz1 0.943 | S. cerevisiae deletion strains, locus YOL147C, strain pex11, hits give low values 1 | S. cerevisiae deletion strains, locus YOR001W, strain rrp6, hits give low values 0.999 | S. cerevisiae deletion strains, locus YOR061W, strain CKA2, hits give low values 1.01 | S. cerevisiae deletion strains, locus YOR069W, strain VPS5, hits give low values 0.993 | S. cerevisiae deletion strains, locus YOR070C, strain gyp1, hits give low values 0.994 | S. cerevisiae deletion strains, locus YOR080W, strain dia2, hits give low values 1 | S. cerevisiae deletion strains, locus YOR083W, strain WHI5, hits give low values 1.01 | S. cerevisiae deletion strains, locus YOR106W, strain vam3, hits give low values 1.01 | S. cerevisiae deletion strains, locus YOR136W, strain idh2, hits give low values 1.03 | S. cerevisiae deletion strains, locus YOR144C, strain elg1, hits give low values 1 | S. cerevisiae deletion strains, locus YOR184W, strain ser1, hits give low values 1.04 | S. cerevisiae deletion strains, locus YOR231W, strain MKK1, hits give low values 0.885 | S. cerevisiae deletion strains, locus YOR265W, strain rbl2, hits give low values 0.997 | S. cerevisiae deletion strains, locus YOR270C, strain vph1, hits give low values 1.02 | S. cerevisiae deletion strains, locus YOR290C, strain snf2, hits give low values 1.01 | S. cerevisiae deletion strains, locus YOR316C, strain cot1, hits give low values 1 | S. cerevisiae deletion strains, locus YPL051W, strain arl3, hits give low values 0.986 | S. cerevisiae deletion strains, locus YPL055C, strain LGE1, hits give low values 1.01 | S. cerevisiae deletion strains, locus YPL078C, strain atp4, hits give low values 0.992 | S. cerevisiae deletion strains, locus YPL106C, strain sse1, hits give low values 0.982 | S. cerevisiae deletion strains, locus YPL240C, strain hsp82, hits give low values 1 | S. cerevisiae deletion strains, locus YPL241C, strain CIN2, hits give low values 0.997 | S. cerevisiae deletion strains, locus YPR119W, strain clb2, hits give low values 0.987 | S. cerevisiae deletion strains, locus YPR141C, strain kar3, hits give low values 0.968 | S. cerevisiae deletion strains, locus YPR163C, strain tif3, hits give low values 1.01 | S. cerevisiae deletion strains, locus YPR167C, strain met16, hits give low values 1 | S. cerevisiae deletion strains, strain wtn01, hits give low values 1.01 | S. cerevisiae strains, strain wild type, hits give low values 1
